# The panel holds about 79,000 compounds, 15% with a hit somewhere; the sample as a whole holds those more often. A number with no mark means an inactive call. Activity calls are given as the source filed them. No stated cut-off is given here; in the data, active means growth inhibition above about 70%; inactive means the rest.
# Experiment: NCI Yeast Anticancer Drug Screen. Data for the bub3 strain (AID 167)
# Conditions: S. cerevisiae bub3 mutant strain, active compounds read high
# Experimental: Growth inhibition of yeast strains with defined genetic alterations is measured as a screen for potential anti-cancer activity. Selected strains with alterations in DNA damage repair or cell cycle control were exposed to compounds and growth inhibition was measured relative to vehicle treated controls. The strain used in this assay is bub3
# [1] = at 5.0 µM (retest, dose inferred, filed as 0.5)
# [2] = at 50.0 µM (retest, dose inferred, filed as 5.0)
SMILES,growth inhibition [1],growth inhibition [2],growth inhibition (at 50.0 µM)
Cc1ccc(S(=O)(=O)OC2C(C)OCOC(C)C2OS(=O)(=O)c2ccc(C)cc2)cc1 (configuration not stated),2%,15%,93% (active)
CCN1CCNc2c3cc(OC)ccc3nc3c([N+](=O)[O-])ccc1c23,1%,2%,-3.6%
CN(C)Cc1ccc2[nH]c3c(c2c1)CCCC3,1%,85% (active),45%
Oc1cc(F)cc2cccnc12,100% (active),100% (active),93.3% (active)
O=C1C=C(Br)C(=O)C12CCc1ccccc12 (configuration not stated),99% (active),99% (active),99.6% (active)
CCC[n+]1ccc(/C=N\NC(N)=S)c2ccccc21,15%,42%,-6.7%
CCCCCCCCCCCCNCCNCCN,61%,96% (active),89% (active)
COC(=O)c1n[nH]c(C(C)C)c1N=NN(C)C,-38%,96% (active),98.3% (active)
COC(=O)C1=CCC[C@H]2C1(C)CCC(C)C21CC(c2ccoc2)OC1=O (some centres not stated),-8%,83% (active),67.2%
S=C(N/N=C1/CCCC/C1=N/NC(=S)N1CCOCC1)N1CCOCC1,51%,99% (active),91% (active)
CC(C)C1=CC(=O)C2=C(CCC3C(C)(C(=O)O)CCC[C@]23C)C1=O (some centres not stated),54%,98% (active),92.3% (active)
CC(=O)C(=C(I)I)c1ccccc1,-34%,83% (active),33.4%
CN(N(P(c1ccccc1)c1ccccc1)P(c1ccccc1)c1ccccc1)P(c1ccccc1)c1ccccc1,1%,-4%,76.5% (active)
CC1=NN(c2ccccc2)C(=O)C1N=Nc1cc(Cl)cc(S(=O)(=O)O)c1O (configuration not stated),66%,30%,26.3%

# — PubChem BioAssay (NCI)
